Measurements: the supplement of paper PMC4206461
A number with no mark means an inactive call.

System: Pseudomonas aeruginosa PA14 dppBCDF deletion mutant
Test: respiration area under curve with compound as sole nitrogen source, 24 h (OmniLog AUC (arbitrary units)); higher = more respiration / better utilisation as nitrogen source, active = 2000 or more; extreme values may be limits of the assay
Description: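 Biolog Phenotype MicroArray plates PM6-PM8: each di/tripeptide is the sole nitrogen source. Tetrazolium reduction was read in the OmniLog every 15 min for 24 h at 37°C and summarised as area under the respiration curve (arbitrary units). Values below 2000 count as no respiration. Strain is the dipeptide ABC transporter deletion mutant.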

Structure (SMILES)	respiration area under curve
NC(N)=NCCC[C@H](N)C(=O)N[C@@H](Cc1ccccc1)C(=O)O (plate: PM6)	8100 (active)
C[C@H](N)C(=O)N[C@@H](CC(=O)O)C(=O)O (plate: PM8)	2510 (active)
C[C@H](N)C(=O)N[C@@H](C)C(=O)O (plate: PM6)	6250 (active)
CC(C)C[C@@H](N)C(=O)N[C@H](CC(C)C)C(=O)O (plate: PM8)	0
N[C@@H](Cc1ccccc1)C(=O)N[C@@H](CC(=O)O)C(=O)O (plate: PM8)	0
C[C@H](NC(=O)CCN)C(=O)O (plate: PM8)	0
NCC(=O)N[C@@H](Cc1ccc(O)cc1)C(=O)O (plate: PM6)	216
NC(=O)CC[C@H](NC(=O)[C@@H](N)CO)C(=O)O (plate: PM8)	558
CC(C)[C@H](N)C(=O)N[C@@H](Cc1ccccc1)C(=O)O (plate: PM8)	3500 (active)
N[C@@H](Cc1ccc(O)cc1)C(=O)N[C@@H](Cc1ccccc1)C(=O)O (plate: PM7)	3450 (active)
C[C@H](O)[C@@H](NC(=O)CN)C(=O)O (plate: PM8)	0
N[C@@H](Cc1ccccc1)C(=O)NCC(=O)O (plate: PM7)	872
C[C@H](N)C(=O)NCC(=O)O (plate: PM6)	3630 (active)
CC[C@H](C)[C@H](N)C(=O)N[C@@H](Cc1ccccc1)C(=O)O (plate: PM6)	52.2
CC[C@H](C)[C@H](N)C(=O)N[C@@H](CCSC)C(=O)O (plate: PM6)	0
N[C@@H](Cc1c[nH]c2ccccc12)C(=O)N[C@@H](CO)C(=O)O (plate: PM7)	106
CSCC[C@H](NC(=O)CN)C(=O)O (plate: PM6)	0
C[C@@H](O)[C@H](N)C(=O)N[C@@H](CO)C(=O)O (plate: PM8)	0
C[C@@H](N)C(=O)NCC(=O)O (plate: PM8)	0
C[C@@H](O)[C@H](NC(=O)CN)C(=O)O (plate: PM6)	15.8

Structure (SMILES)	respiration area under curve
CC(C)[C@H](NC(=O)[C@@H](N)CO)C(=O)O (plate: PM7)	3050 (active)
N[C@@H](Cc1ccc(O)cc1)C(=O)N[C@@H](CCC(=O)O)C(=O)O (plate: PM7)	277
N[C@@H](Cc1c[nH]c2ccccc12)C(=O)N[C@@H](Cc1c[nH]c2ccccc12)C(=O)O (plate: PM7)	436
NCC(=O)N1CCC[C@H]1C(=O)O (plate: PM6)	0
C[C@H](NC(=O)[C@@H](N)CO)C(=O)O (plate: PM7)	2670 (active)
N[C@@H](CC(=O)O)C(=O)N[C@@H](CCC(=O)O)C(=O)O (plate: PM6)	0
CC(C)C[C@H](NC(=O)[C@@H](N)CC(=O)O)C(=O)O (plate: PM6)	0
CSCC[C@H](N)C(=O)N[C@@H](Cc1c[nH]c2ccccc12)C(=O)O (plate: PM7)	2520 (active)
N[C@@H](CO)C(=O)N[C@@H](CO)C(=O)O (plate: PM7)	988
N[C@@H](Cc1ccccc1)C(=O)N[C@@H](Cc1ccc(O)cc1)C(=O)O (plate: PM8)	881
NC(=O)CC[C@H](N)C(=O)NCC(=O)O (plate: PM6)	2500 (active)
CC[C@H](C)[C@H](NC(=O)[C@@H](N)Cc1ccccc1)C(=O)O (plate: PM7)	6010 (active)
CSCC[C@H](NC(=O)[C@@H](N)CO)C(=O)O (plate: PM7)	88.8
N[C@@H](CC(=O)O)C(=O)N[C@@H](CC(=O)O)C(=O)O (plate: PM6)	12.5
CC[C@H](C)[C@H](N)C(=O)N[C@@H](Cc1c[nH]c2ccccc12)C(=O)O (plate: PM6)	76.8
CC[C@H](C)[C@H](NC(=O)[C@H](C)N)C(=O)O (plate: PM8)	1150
N[C@@H](Cc1ccc(O)cc1)C(=O)N[C@@H](Cc1c[nH]c2ccccc12)C(=O)O (plate: PM7)	1770
CC(C)C[C@H](NC(=O)[C@@H](N)CCCN=C(N)N)C(=O)O (plate: PM6)	8090 (active)
NC(N)=NCCC[C@H](N)C(=O)N[C@@H](CCC(=O)O)C(=O)O (plate: PM6)	8810 (active)
CC(C)C[C@@H](N)C(=O)NCC(=O)O (plate: PM8)	0
